{
  "source": "PubChem BioAssay (NCATS)",
  "note": "A number with no mark means an inactive call. Active and inactive are the calls of the source. Calls come from the whole dose curve; as a rule, active = well fitted cell-killing curve with a large enough effect; inconclusive = small, poorly fitted or top-dose-only effect, or effect the other way; inactive = flat fitted curve, though single readings scatter. Potency is the fitted concentration of half-maximal effect.",
  "data": [
    {"assay": "MultiTox-Fluor Cytotoxicity Assay - LYMP1-003 - Dead Cells (AID 961); note: nearly all actives have a fitted effect of over 70% in size;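 for cytotoxicity (dead cells): 0% = DMSO and 100% = tetraoctylammonium bromide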", "conditions": "LYMP1-003 lymphoblastoid cells, dead-cell protease fluorescence; series mostly up to 92.2 µM; cytotoxicity (dead cells): at the top concentration", "description": "NIH Chemical Genomics Center [NCGC]\nNIH Molecular Libraries Screening Centers Network [MLSCN]\nNational Institutes of Environmental Health Sciences [NIEHS]\nNational Toxicology Program [NTP]\nWe have developed a 1536-well cell-based assay for quantitative high throughput screening (qHTS) against a number of cell lines to determine in vitro cytotoxicity of small molecules. This particular assay uses a human lymphoblastoid cell line (LYMP1-003) purchased from Coriell Institute.\nNCGC Assay Protocol Summary:\nThe MultiTox-Fluor Cytotoxicity Assay (Promega) is a homogeneous method to simultaneously measure the relative number of live and dead cells in culture by detecting changes in cell membrane integrity. There are two fluorogenic peptide substrates in the assay reagent. Viable cells are determined when the cell-permeant substrate (GF-AFC) enters the cell and is cleaved by protease from live cells resulting in liberated fluorophore. This live-cell protease activity restricted to viable cells is proportional to cell number. The dead cells are determined by using fluorogenic cell-impermeant peptide substrate (bis-AAF-R110) which cleaved by dead cell proteases leaking from damaged cell membrane.\nUsing the MultiTox-Fluor Cytotoxicity Assay, the relative number of dead cells was measured in the lymphoblastoid cell line with complete culture medium following compound treatment for 16 hours. The assay was performed in opaque black Kalypsys 1536-well plates. In the screen, tetraoctylammonium bromide was used as positive control. Library compounds were measured for their ability to cause acute toxicity in the cell line, as reflected by an increase in dead cell protease activity, in a concentration-dependent manner. Data were normalized to the controls for basal activity (DMSO only) and 100% stimulation (15 uM tetraoctylammonium bromide). AC50 values were determined from concentration-response data modeled with the standard Hill equation.\nqHTS protocol for MultiTox-Fluor Cytotoxicity assay\n[Step] [Parameter] [Value] [Description]\n1. Reagent; 5 uL; 2500 lymphoblastoid cells/well\n2. Time; 5 hr; 37 C incubation\n4. Controls; 23 nL; Tetraoctylammonium bromide 6.4pM to 92 uM\n5. Time; 16 hr; 37 C incubation\n6. Reagent; 5 uL; MuliTox-Fluor Assay reagent\n7. Time; 60 min; Room Temperature\n8. Detection; dead-cell fluorescence (Ex/Em=485/520); EnVision plate reader\nKeywords: cytotoxicity, lymphoblastoid cell line, fluorescence, NTPHTS, NTPHTS_NCGC, NIEHS, EPA, DSSTox, MLSMR, MLSCN, NIH Roadmap, qHTS, NCGC", "units": {"cytotoxicity (dead cells)": "%"}, "values": [
      {"molecule": "c1ccc2c(c1)ccc1cc3c(ccc4ccccc43)cc12", "cytotoxicity (dead cells)": -11.5},
      {"molecule": "ClC1=C(Cl)C(Cl)(Cl)C(Cl)=C1Cl", "cytotoxicity (dead cells)": -8.87},
      {"molecule": "C=CC(=O)OCCOCCOC(=O)C=C", "Potency": "20 µM (active)"},
      {"molecule": "CCCCCC/C(C=O)=C\\c1ccccc1", "cytotoxicity (dead cells)": -11},
      {"molecule": "Cc1cc(Nc2ccc(O)cc2)ccc1N", "cytotoxicity (dead cells)": 7.09},
      {"molecule": "c1ccc2c(c1)-c1cccc3c1c-2cc1ccccc13", "cytotoxicity (dead cells)": -5.9},
      {"molecule": "O=C(OCC(COC(=O)c1ccccc1)(COC(=O)c1ccccc1)COC(=O)c1ccccc1)c1ccccc1", "cytotoxicity (dead cells)": -2.84},
      {"molecule": "CO[C@H]1/C=C/O[C@@]2(C)Oc3c(C)c(O)c4c(O)c(c5c(c4c3C2=O)NC2(CCN(CC(C)C)CC2)N=5)=NC(=O)/C(C)=C\\C=C\\[C@H](C)[C@H](O)[C@@H](C)[C@@H](O)[C@@H](C)[C@H](OC(C)=O)[C@@H]1C", "cytotoxicity (dead cells)": 9.59},
      {"molecule": "CCCCCCCC[N+](CCCCCCCC)(CCCCCCCC)CCCCCCCC", "Potency": "10 µM (active)"},
      {"molecule": "C=C(C)c1ccccc1", "cytotoxicity (dead cells)": -9.76},
      {"molecule": "O=C=Nc1ccc(Cc2ccc(N=C=O)cc2)cc1", "cytotoxicity (dead cells)": -11.3},
      {"molecule": "CNc1ccc(O)cc1", "Potency": "12.6 µM (active)"},
      {"molecule": "O=C(/C=C/c1ccc(O)c(O)c1)OC1C[C@](O)(C(=O)O)C[C@@H](O)[C@H]1O", "note": "(stereo partly drawn)", "Potency": "inactive"},
      {"molecule": "O=[N+]([O-])c1cc([N+](=O)[O-])c2ccc(S(=O)(=O)O)cc2c1O", "cytotoxicity (dead cells)": -10.5},
      {"molecule": "Cc1cc(O)c(C(C)(C)C)cc1Sc1cc(C(C)(C)C)c(O)cc1C", "Potency": "31.6 µM (active)"},
      {"molecule": "CN(C)c1ccc(C2(c3ccc(N(C)C)cc3)OC(=O)c3cc(N(C)C)ccc32)cc1", "cytotoxicity (dead cells)": 5.1},
      {"molecule": "CCC(C)Nc1ccc(NC(C)CC)cc1", "note": "(stereo not drawn)", "Potency": "12.6 µM (active)"},
      {"molecule": "CC(=O)Nc1ccc(C(=O)CCl)cc1", "Potency": "25.1 µM (active)"},
      {"molecule": "Cc1cccc(O)c1C", "cytotoxicity (dead cells)": -2.63},
      {"molecule": "CN1[C@H]2CC(OC(=O)[C@H](CO)c3ccccc3)C[C@H]1[C@H]1O[C@H]12", "note": "(stereo partly drawn)", "Potency": "inactive"},
      {"molecule": "Nc1ccc2cc3ccccc3cc2c1", "cytotoxicity (dead cells)": 3.29},
      {"molecule": "O=Cc1ccc(Cl)c(Cl)c1", "cytotoxicity (dead cells)": -10.4},
      {"molecule": "O=C1OC(O)C(C(Cl)Cl)=C1Cl", "note": "(stereo not drawn)", "Potency": "63.1 µM (active)"}
    ]}
  ]
}
